# Experimental data taken from PubChem BioAssay AID1159580 (chemical genetic matrix, 2015).
# Among all 5,500 compounds or so, about 2,000 (36%) were called active. Not shown: some 18% with an inconclusive outcome. The list shows a part of the results. Values without a mark were called inactive. Cut-off read from the data, not from the text of the source: active = normalized growth mostly below about 0.91 (no sharp cut-off); inconclusive = no clear call, values can overlap the other calls; inactive = mostly above about 0.92.
# Assay: chemical genetic growth profiling, strain panel (AID 1159580);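 note: tested at 20 µM; growth read once vehicle control cultures reached saturation at 30 °C; 1 = growth at the plate median or of vehicle wells; lower values mean less growth of the strain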
# Details: S. cerevisiae deletion strains, growth OD
# [1] = locus YHR030C, strain SLT2, active compounds read low
# [2] = locus YJL095W, strain BCK1, active compounds read low
smiles,measurement,setting,value
C[C@]12C=CC(=O)C=C1CCC1C2[C@@H](O)C[C@@]2(C)C1CC[C@]2(O)C(=O)COC(=O)CCC(=O)O (stereo not given in full),normalized growth,[1],0.969
same,normalized growth,"locus YHR079C, strain IRE1, active compounds read low",0.968
same,normalized growth,[2],1
same,normalized growth,"locus YJR066W, strain TOR1, active compounds read low",0.931
same,normalized growth,"locus YLR113W, strain HOG1, active compounds read low",1
same,normalized growth,"locus YNL183C, strain NPR1, active compounds read low",0.931
same,normalized growth,"locus YOR231W, strain MKK1, active compounds read low",0.979
same,normalized growth,"locus YPL256C, strain CLN2, active compounds read low",0.963
CC(CC(O)C1OC1(C)C)[C@@H]1CCC2(C)C3=CCC4C(C)(C)C(=O)CCC4(C)C3CC[C@@]12C (stereo not given in full),normalized growth,"locus YAL021C, strain ccr4, active compounds read low",0.986
same,normalized growth,"locus YAL026C, strain drs2, active compounds read low",0.997
same,normalized growth,"locus YAL030W, strain snc1, active compounds read low",1
same,normalized growth,"locus YBL061C, strain skt5, active compounds read low",1.02
same,normalized growth,"locus YBR009C, strain hhf1, active compounds read low",0.979
same,normalized growth,"locus YBR021W, strain FUR4, active compounds read low",0.993
same,normalized growth,"locus YBR023C, strain chs3, active compounds read low",1.01
same,normalized growth,"locus YBR171W, strain sec66, active compounds read low",0.999
same,normalized growth,"locus YBR229C, strain ROT2, active compounds read low",1.03
same,normalized growth,"locus YBR231C, strain swc5, active compounds read low",1.04
same,normalized growth,"locus YBR279W, strain paf1, active compounds read low",0.999
same,normalized growth,"locus YCL011C, strain gbp2, active compounds read low",1.01
same,normalized growth,"locus YCL016C, strain dcc1, active compounds read low",0.994
same,normalized growth,"locus YCL029C, strain bik1, active compounds read low",1.03
same,normalized growth,"locus YCL061C, strain MRC1, active compounds read low",0.994
same,normalized growth,"locus YCL069W, strain vba3, active compounds read low",0.995
same,normalized growth,"locus YCR088W, strain abp1, active compounds read low",1.01
same,normalized growth,"locus YDL005C, strain med2, active compounds read low",1.01
same,normalized growth,"locus YDL035C, strain GPR1, active compounds read low",0.952
same,normalized growth,"locus YDL040C, strain nat1, active compounds read low",1
same,normalized growth,"locus YDL074C, strain BRE1, active compounds read low",1.02
same,normalized growth,"locus YDL101C, strain DUN1, active compounds read low",1.04
same,normalized growth,"locus YDL134C, strain PPH21, active compounds read low",1.03
same,normalized growth,"locus YDL185W, strain tfp1, active compounds read low",1.03
same,normalized growth,"locus YDL192W, strain arf1, active compounds read low",1.03
same,normalized growth,"locus YDR001C, strain nth1, active compounds read low",0.984
same,normalized growth,"locus YDR069C, strain doa4, active compounds read low",1
same,normalized growth,"locus YDR101C, strain arx1, active compounds read low",1.02
same,normalized growth,"locus YDR137W, strain rgp1, active compounds read low",0.831 (active)
same,normalized growth,"locus YDR159W, strain sac3, active compounds read low",1.01
same,normalized growth,"locus YDR162C, strain NBP2, active compounds read low",1.04
same,normalized growth,"locus YDR195W, strain ref2",0.971
same,normalized growth,"locus YDR297W, strain sur2, active compounds read low",1
same,normalized growth,"locus YDR318W, strain mcm21, active compounds read low",1.04
same,normalized growth,"locus YDR334W, strain swr1, active compounds read low",0.997
same,normalized growth,"locus YDR335W, strain msn5, active compounds read low",0.993
same,normalized growth,"locus YDR388W, active compounds read low",1.03
same,normalized growth,"locus YDR392W, strain spt3, active compounds read low",1.02
same,normalized growth,"locus YDR502C, strain sam2, active compounds read low",1.03
same,normalized growth,"locus YEL003W, strain gim4, active compounds read low",1.01
same,normalized growth,"locus YEL037C, strain rad23, active compounds read low",1
same,normalized growth,"locus YEL061C, strain CIN8 (second series), active compounds read low",1
same,normalized growth,"locus YER015W, strain faa2, active compounds read low",1
same,normalized growth,"locus YER016W, strain bim1, active compounds read low",1
same,normalized growth,"locus YER110C, active compounds read low",1.03
same,normalized growth,"locus YER111C, strain swi4, active compounds read low",1.02
same,normalized growth,"locus YER155C, strain BEM2 (second series), active compounds read low",1.04
same,normalized growth,"locus YER155C, strain BEM2, active compounds read low",1.04
same,normalized growth,"locus YER167W, strain BCK2, active compounds read low",1.05
same,normalized growth,"locus YFR010W, strain ubp6, active compounds read low",0.997
same,normalized growth,"locus YGL078C, strain dbp3, active compounds read low",1.01
same,normalized growth,"locus YGL086W, strain mad1, active compounds read low",1.05
same,normalized growth,"locus YGL167C, strain pmr1, active compounds read low",0.999
same,normalized growth,"locus YGL173C, strain kem1, active compounds read low",1
same,normalized growth,"locus YGL227W, strain vid30, active compounds read low",0.998
same,normalized growth,"locus YGL240W, strain doc1, active compounds read low",1.02
same,normalized growth,"locus YGL248W, strain PDE1, active compounds read low",1.03
same,normalized growth,"locus YGL253W, strain hxk2, active compounds read low",0.994
same,normalized growth,"locus YGR135W, strain pre9, active compounds read low",1.04
same,normalized growth,"locus YGR229C, strain SMI1, active compounds read low",1.08
same,normalized growth,"locus YGR252W, strain gcn5, active compounds read low",1.17
same,normalized growth,"locus YHR013C, strain ard1, active compounds read low",1.03
same,normalized growth,"locus YHR027C, strain rpn1, active compounds read low",1
same,normalized growth,[1],1.03
same,normalized growth,"locus YHR079C, strain IRE1 (second series), active compounds read low",1.03
same,normalized growth,"locus YHR094C, strain hxt1, active compounds read low",1.04
same,normalized growth,"locus YHR129C, strain ARP1, active compounds read low",1.04
same,normalized growth,"locus YHR142W, strain chs7, active compounds read low",1
same,normalized growth,"locus YHR200W, strain rpn10, active compounds read low",1.03
same,normalized growth,"locus YIL066C, strain RNR3, active compounds read low",1.01
same,normalized growth,"locus YIL073C, strain SPO22, active compounds read low",1.1
same,normalized growth,"locus YIL125W, strain kgd1, active compounds read low",1.03
same,normalized growth,"locus YIR030C, strain dcg1, active compounds read low",1.03
same,normalized growth,"locus YJL092W, strain hpr5, active compounds read low",1
same,normalized growth,"locus YJL095W, strain BCK1 (second series), active compounds read low",1
same,normalized growth,[2],1.05
same,normalized growth,"locus YJL115W, strain asf1, active compounds read low",0.992
same,normalized growth,"locus YJL129C, strain trk1, active compounds read low",0.993
same,normalized growth,"locus YJL134W, strain LCB3, active compounds read low",1.04
same,normalized growth,"locus YJL154C, strain vps35, active compounds read low",1
same,normalized growth,"locus YJL164C, strain tpk1, active compounds read low",0.966
same,normalized growth,"locus YJL166W, strain qcr8, active compounds read low",0.988
same,normalized growth,"locus YJL168C, strain set2, active compounds read low",1.04
same,normalized growth,"locus YJL187C, strain SWE1 (second series), active compounds read low",1.03
same,normalized growth,"locus YJL187C, strain SWE1, active compounds read low",0.995
same,normalized growth,"locus YKL068W, active compounds read low",1.01
same,normalized growth,"locus YKL160W, strain elf1, active compounds read low",0.993
same,normalized growth,"locus YKR001C, strain vps1, active compounds read low",1.07
same,normalized growth,"locus YKR026C, strain gcn3, active compounds read low",1.01
same,normalized growth,"locus YKR091W, strain srl3, active compounds read low",0.996
same,normalized growth,"locus YLL001W, strain dnm1, active compounds read low",0.949
same,normalized growth,"locus YLL026W, active compounds read low",0.998
same,normalized growth,"locus YLL041C, strain sdh2, active compounds read low",0.998
same,normalized growth,"locus YLR027C, strain aat2, active compounds read low",0.993
same,normalized growth,"locus YLR039C, strain RIC1, active compounds read low",1.09
same,normalized growth,"locus YLR058C, strain SHM2, active compounds read low",1.04
same,normalized growth,"locus YLR102C, strain apc9, active compounds read low",1.04
same,normalized growth,"locus YLR221C, strain rsa3, active compounds read low",1.03
same,normalized growth,"locus YLR258W, strain gsy2, active compounds read low",1.01
same,normalized growth,"locus YLR262C, strain YPT6 (second series), active compounds read low",0.768 (active)
same,normalized growth,"locus YLR262C, strain YPT6, active compounds read low",1.02
same,normalized growth,"locus YLR268W, strain sec22, active compounds read low",1.04
same,normalized growth,"locus YLR320W, strain mms22, active compounds read low",1.03
same,normalized growth,"locus YLR330W, strain CHS5, active compounds read low",1.04
same,normalized growth,"locus YLR342W, strain FKS1, active compounds read low",1.02
same,normalized growth,"locus YLR357W, strain rsc2, active compounds read low",1.02
same,normalized growth,"locus YLR370C, strain arc18, active compounds read low",1.01
same,normalized growth,"locus YLR371W, strain rom2, active compounds read low",1.04
same,normalized growth,"locus YLR384C, strain iki3, active compounds read low",1
same,normalized growth,"locus YLR418C, strain cdc73, active compounds read low",1.09
same,normalized growth,"locus YML016C, strain PPZ1, active compounds read low",1.05
same,normalized growth,"locus YML032C, strain rad52, active compounds read low",1.04
same,normalized growth,"locus YML120C, strain ndi1, active compounds read low",0.995
same,normalized growth,"locus YML124C, strain tub3, active compounds read low",1.03
same,normalized growth,"locus YMR058W, strain fet3, active compounds read low",1.01
same,normalized growth,"locus YMR078C, strain ctf18, active compounds read low",1.05
same,normalized growth,"locus YMR125W, strain sto1, active compounds read low",1
same,normalized growth,"locus YMR129W, active compounds read low",1
same,normalized growth,"locus YMR205C, strain PFK2, active compounds read low",0.943
same,normalized growth,"locus YMR223W, strain ubp8, active compounds read low",1.03
same,normalized growth,"locus YMR231W, strain pep5, active compounds read low",0.98
same,normalized growth,"locus YMR307W, strain GAS1, active compounds read low",1.07
same,normalized growth,"locus YNL067W, strain RPL9B, active compounds read low",1.03
same,normalized growth,"locus YNL071W, strain lat1, active compounds read low",0.996
same,normalized growth,"locus YNL153C, strain GIM3, active compounds read low",1.01
same,normalized growth,"locus YNL209W, strain ssb2, active compounds read low",1
same,normalized growth,"locus YNL233W, strain BNI4, active compounds read low",1.03
same,normalized growth,"locus YNL248C, strain rpa49, active compounds read low",0.959
same,normalized growth,"locus YNL250W, strain rad50, active compounds read low",1.04
same,normalized growth,"locus YNL271C, strain bni1, active compounds read low",1.03
same,normalized growth,"locus YNL298W, strain CLA4, active compounds read low",1.02
same,normalized growth,"locus YNL307C, strain MCK1, active compounds read low",1.03
same,normalized growth,"locus YNL322C, strain KRE1 (second series), active compounds read low",0.989
same,normalized growth,"locus YNR049C, strain mso1, active compounds read low",0.995
same,normalized growth,"locus YNR052C, strain pop2, active compounds read low",1.04
same,normalized growth,"locus YOL006C, strain TOP1, active compounds read low",1.09
same,normalized growth,"locus YOL012C, strain htz1",1.47
same,normalized growth,"locus YOL147C, strain pex11, active compounds read low",1.05
same,normalized growth,"locus YOR001W, strain rrp6, active compounds read low",0.983
same,normalized growth,"locus YOR061W, strain CKA2, active compounds read low",1.03
same,normalized growth,"locus YOR069W, strain VPS5, active compounds read low",1.03
same,normalized growth,"locus YOR070C, strain gyp1, active compounds read low",1.02
same,normalized growth,"locus YOR080W, strain dia2, active compounds read low",1.01
same,normalized growth,"locus YOR083W, strain WHI5, active compounds read low",0.994
same,normalized growth,"locus YOR106W, strain vam3, active compounds read low",0.982
same,normalized growth,"locus YOR136W, strain idh2, active compounds read low",1.03
same,normalized growth,"locus YOR144C, strain elg1, active compounds read low",1.04
same,normalized growth,"locus YOR184W, strain ser1, active compounds read low",0.955
same,normalized growth,"locus YOR265W, strain rbl2, active compounds read low",0.999
same,normalized growth,"locus YOR270C, strain vph1, active compounds read low",0.877
same,normalized growth,"locus YOR290C, strain snf2, active compounds read low",0.946
same,normalized growth,"locus YOR316C, strain cot1, active compounds read low",1.02
same,normalized growth,"locus YPL051W, strain arl3, active compounds read low",1.03
same,normalized growth,"locus YPL078C, strain atp4, active compounds read low",0.966
same,normalized growth,"locus YPL106C, strain sse1, active compounds read low",1.1
same,normalized growth,"locus YPL240C, strain hsp82, active compounds read low",1.01
same,normalized growth,"locus YPL241C, strain CIN2, active compounds read low",1.05
same,normalized growth,"locus YPR119W, strain clb2, active compounds read low",1.04
same,normalized growth,"locus YPR141C, strain kar3, active compounds read low",1.05
same,normalized growth,"locus YPR163C, strain tif3, active compounds read low",1.04
same,normalized growth,"locus YPR167C, strain met16, active compounds read low",1.03
same,normalized growth,"strain wtn01, active compounds read low",1.02
